Among all 5,500 compounds or so, about 2,000 (36%) were called active. Another 18% or so got no clear call; they are omitted. Rule as the data show it: active = normalized growth mostly below about 0.91 (no sharp cut-off); inconclusive = no clear call, values can overlap the other calls; inactive = mostly above about 0.92. Some of the results follow.
Experiment: chemical genetic growth profiling, strain panel (AID 1159580);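 also: tested at 20 µM; growth read once vehicle control cultures reached saturation at 30 °C; 1 = growth at the plate median or of vehicle wells; lower values mean less growth of the strain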
Details: growth OD

Measured: normalized growth

CO[C@H]1C[C@H](O[C@H]2[C@H](C)[C@@H](OC3O[C@H](C)C[C@H](N(C)C)[C@H]3OC(C)=O)[C@@H](C)C[C@]3(CO3)C(=O)[C@H](C)[C@@H](OC(C)=O)[C@@H](C)[C@@H](C)OC(=O)[C@@H]2C)O[C@@H](C)[C@@H]1OC(C)=O (some centres undefined)
inactive: S. cerevisiae deletion strains, locus YKL009W, strain mrt4, hits give low values 0.977 | S. cerevisiae deletion strains, locus YKL068W, hits give low values 0.995 | S. cerevisiae deletion strains, locus YKL085W, strain MDH1 (second series), hits give low values 0.989 | S. cerevisiae deletion strains, locus YKL085W, strain MDH1, hits give low values 0.989 | S. cerevisiae deletion strains, locus YKL160W, strain elf1, hits give low values 0.984 | S. cerevisiae deletion strains, locus YKL190W, strain CNB1, hits give low values 1 | S. cerevisiae deletion strains, locus YKR001C, strain vps1, hits give low values 0.982 | S. cerevisiae deletion strains, locus YKR026C, strain gcn3, hits give low values 0.982 | S. cerevisiae deletion strains, locus YKR091W, strain srl3, hits give low values 0.997 | S. cerevisiae deletion strains, locus YLL001W, strain dnm1, hits give low values 1.01 | S. cerevisiae deletion strains, locus YLL026W, hits give low values 1 | S. cerevisiae deletion strains, locus YLL041C, strain sdh2, hits give low values 1 | S. cerevisiae deletion strains, locus YLR027C, strain aat2, hits give low values 0.984 | S. cerevisiae deletion strains, locus YLR039C, strain RIC1, hits give low values 1.02 | S. cerevisiae deletion strains, locus YLR058C, strain SHM2, hits give low values 1.01 | S. cerevisiae deletion strains, locus YLR102C, strain apc9, hits give low values 0.989 | S. cerevisiae deletion strains, locus YLR113W, strain HOG1, hits give low values 0.978 | S. cerevisiae deletion strains, locus YLR221C, strain rsa3, hits give low values 0.99 | S. cerevisiae deletion strains, locus YLR258W, strain gsy2, hits give low values 0.997 | S. cerevisiae deletion strains, locus YLR262C, strain YPT6 (second series), hits give low values 0.983 | S. cerevisiae deletion strains, locus YLR262C, strain YPT6, hits give low values 1.02 | S. cerevisiae deletion strains, locus YLR268W, strain sec22, hits give low values 0.987 | S. cerevisiae deletion strains, locus YLR320W, strain mms22, hits give low values 0.993 | S. cerevisiae deletion strains, locus YLR330W, strain CHS5, hits give low values 1 | S. cerevisiae deletion strains, locus YLR342W, strain FKS1 (second series), hits give low values 0.983 | S. cerevisiae deletion strains, locus YLR342W, strain FKS1, hits give low values 0.982 | S. cerevisiae deletion strains, locus YLR357W, strain rsc2, hits give low values 0.997 | S. cerevisiae deletion strains, locus YLR370C, strain arc18, hits give low values 0.993 | S. cerevisiae deletion strains, locus YLR371W, strain rom2, hits give low values 0.983 | S. cerevisiae deletion strains, locus YLR384C, strain iki3, hits give low values 0.995 | S. cerevisiae deletion strains, locus YLR418C, strain cdc73, hits give low values 0.961 | S. cerevisiae deletion strains, locus YML016C, strain PPZ1, hits give low values 1.01 | S. cerevisiae deletion strains, locus YML032C, strain rad52, hits give low values 0.991 | S. cerevisiae deletion strains, locus YML120C, strain ndi1, hits give low values 0.989 | S. cerevisiae deletion strains, locus YML124C, strain tub3, hits give low values 0.985 | S. cerevisiae deletion strains, locus YMR058W, strain fet3, hits give low values 1 | S. cerevisiae deletion strains, locus YMR078C, strain ctf18, hits give low values 1 | S. cerevisiae deletion strains, locus YMR125W, strain sto1, hits give low values 0.975 | S. cerevisiae deletion strains, locus YMR129W, hits give low values 0.998 | S. cerevisiae deletion strains, locus YMR205C, strain PFK2, hits give low values 1.01 | S. cerevisiae deletion strains, locus YMR223W, strain ubp8, hits give low values 0.992 | S. cerevisiae deletion strains, locus YMR231W, strain pep5, hits give low values 0.997 | S. cerevisiae deletion strains, locus YMR263W, strain SAP30, hits give low values 1 | S. cerevisiae deletion strains, locus YMR307W, strain GAS1, hits give low values 0.962 | S. cerevisiae deletion strains, locus YNL067W, strain RPL9B, hits give low values 1.01 | S. cerevisiae deletion strains, locus YNL071W, strain lat1, hits give low values 0.975 | S. cerevisiae deletion strains, locus YNL183C, strain NPR1, hits give low values 0.932 | S. cerevisiae deletion strains, locus YNL209W, strain ssb2, hits give low values 0.99 | S. cerevisiae deletion strains, locus YNL233W, strain BNI4, hits give low values 1.02 | S. cerevisiae deletion strains, locus YNL248C, strain rpa49, hits give low values 1.01 | S. cerevisiae deletion strains, locus YNL250W, strain rad50, hits give low values 1.01 | S. cerevisiae deletion strains, locus YNL271C, strain bni1, hits give low values 0.985 | S. cerevisiae deletion strains, locus YNL298W, strain CLA4, hits give low values 0.969 | S. cerevisiae deletion strains, locus YNL307C, strain MCK1, hits give low values 0.987 | S. cerevisiae deletion strains, locus YNL322C, strain KRE1 (second series), hits give low values 0.992 | S. cerevisiae deletion strains, locus YNL322C, strain KRE1, hits give low values 1 | S. cerevisiae deletion strains, locus YNR049C, strain mso1, hits give low values 1 | S. cerevisiae deletion strains, locus YNR052C, strain pop2, hits give low values 0.998 | S. cerevisiae deletion strains, locus YOL006C, strain TOP1, hits give low values 1 | S. cerevisiae deletion strains, locus YOL012C, strain htz1 0.913 | S. cerevisiae deletion strains, locus YOL147C, strain pex11, hits give low values 0.992 | S. cerevisiae deletion strains, locus YOR001W, strain rrp6, hits give low values 1 | S. cerevisiae deletion strains, locus YOR061W, strain CKA2, hits give low values 1.01 | S. cerevisiae deletion strains, locus YOR069W, strain VPS5, hits give low values 1.01 | S. cerevisiae deletion strains, locus YOR070C, strain gyp1, hits give low values 1.01 | S. cerevisiae deletion strains, locus YOR080W, strain dia2, hits give low values 1 | S. cerevisiae deletion strains, locus YOR083W, strain WHI5, hits give low values 0.988 | S. cerevisiae deletion strains, locus YOR106W, strain vam3, hits give low values 1 | S. cerevisiae deletion strains, locus YOR136W, strain idh2, hits give low values 0.988 | S. cerevisiae deletion strains, locus YOR144C, strain elg1, hits give low values 0.985 | S. cerevisiae deletion strains, locus YOR184W, strain ser1, hits give low values 0.982 | S. cerevisiae deletion strains, locus YOR231W, strain MKK1, hits give low values 0.955 | S. cerevisiae deletion strains, locus YOR265W, strain rbl2, hits give low values 0.997 | S. cerevisiae deletion strains, locus YOR270C, strain vph1, hits give low values 1.02 | S. cerevisiae deletion strains, locus YOR290C, strain snf2, hits give low values 0.996 | S. cerevisiae deletion strains, locus YOR316C, strain cot1, hits give low values 0.993 | S. cerevisiae deletion strains, locus YPL051W, strain arl3, hits give low values 0.992 | S. cerevisiae deletion strains, locus YPL055C, strain LGE1, hits give low values 1.02 | S. cerevisiae deletion strains, locus YPL078C, strain atp4, hits give low values 1.01 | S. cerevisiae deletion strains, locus YPL106C, strain sse1, hits give low values 0.996 | S. cerevisiae deletion strains, locus YPL240C, strain hsp82, hits give low values 1 | S. cerevisiae deletion strains, locus YPL241C, strain CIN2, hits give low values 1 | S. cerevisiae deletion strains, locus YPL256C, strain CLN2, hits give low values 0.959 | S. cerevisiae deletion strains, locus YPR119W, strain clb2, hits give low values 0.986 | S. cerevisiae deletion strains, locus YPR141C, strain kar3, hits give low values 0.984 | S. cerevisiae deletion strains, locus YPR163C, strain tif3, hits give low values 0.99 | S. cerevisiae deletion strains, locus YPR167C, strain met16, hits give low values 0.979 | S. cerevisiae deletion strains, strain wtn01, hits give low values 0.975 | S. cerevisiae strains, strain wild type, hits give low values 1
